GCN5L2 inh: qHTS Assay for Inhibitors of GCN5L2; AID 504327, 2011; GCN5L2 HAT assay, ThioGlo1 CoA-SH fluorescence; Histone acetyltransferase KAT2A (Homo sapiens), Q92830; 390,000 compounds, 0.21% hits; Potency, µM (top dose mostly 58.9 µM), for the others: top-dose activity change, negative = inhibition, hits mostly inhibitors; note: potency is the fitted concentration of half-maximal effect; % is set by controls: 0 for no effect and ±100 for the full control effect
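GCN5L2 (20 nM) in 50mM HEPES pH 7.5, 0.1mM EDTA, 0.01% Tween-20 preincubated 15 min with compounds at room temperature. Reaction started with H3(1-25) 75uM, acetyl-CoA 70uM, ThioGlo1 50uM; CoA-thiol fluorescence (Ex340/Em540) read at 0 and 20 min.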
PLK1 PBD inh: qHTS for Inhibitors of PLK1-PDB (polo-like kinase 1 - polo-box domain): Primary Screen; Serine/threonine-protein kinase PLK1 (Homo sapiens), P53350; Plk1 PBD binding of FITC phosphopeptide, fluorescence polarization; Potency, µM, for the others: max response, negative = inhibition, most hits filed as inhibitors; 360,000 compounds, 2.8% hits; AID 720504, 2013; note: potency is the fitted concentration of half-maximal effect; series mostly up to about 57 µM; % is set by controls: 0 for no effect and ±100 for the full control effect; nearly all actives have a fitted effect of over 65% in size
HP1b binding inh: HTS for Inhibitors of HP1-beta Chromodomain Interactions with Methylated Histone Tails; Chromobox protein homolog 1 (Homo sapiens), P83916; AlphaScreen HP1-beta / biotin-H3K9me3 peptide binding; Potency, µM (series often up to 114 µM), without a hit: at the highest dose activity change, negative = inhibition, actives largely listed as inhibitors; 390,000 compounds, 0.56% hits; note: potency is the fitted concentration of half-maximal effect; nearly all actives have a fitted effect of over 70% in size
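Compound inhibition of the preformed complex between 50 nM HP1-beta and 50 nM biotinylated H3K9me3 peptide was read by AlphaScreen. Buffer was PBS pH 7.4 with 0.01% Tween-20. Incubations ran 30 min at room temperature, with 10 ug/mL donor/acceptor beads.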
JMJD2A Tudor inh: qHTS Assay for Inhibitors of JMJD2A-Tudor Domain. Lysine-specific demethylase 4A (Homo sapiens), O75164. AlphaScreen JMJD2A-Tudor / H3K4me3 peptide binding. Potency, µM (doses to about 114 µM), for the others: at the highest dose activity change, negative = inhibition, usual class: inhibitors. 390,000 compounds, 4.4% hits; note: potency is the fitted concentration of half-maximal effect; % is set by controls: 0 for no effect and ±100 for the full control effect; nearly all actives have a fitted effect of over 50% in size
PI5P4Ka inh: qHTS for Inhibitors of phosphatidylinositol 5-phosphate 4-kinase (PI5P4K). PI5P4Kalpha enzyme, ADP-Glo luminescence, 60 min; stronger effect = lower value. max response, %. 330,000 compounds, 1.2% hits; active = max response of -50% or lower; inconclusive = between -30% and -50%; inactive = -30% or higher; note: value at the top dose of about 77 µM; % is set by controls: 0 for no effect and ±100 for the full control effect
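Enzyme plus substrate dispensed, test compounds pinned in, then ATP (5 microM final) added. After 60 min at RT, ADP-Glo reagent 1 for 45 min and reagent 2 for 30 min preceded luminescence imaging.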
BAZ2B block: qHTS Assay for Inhibitors of BAZ2B; AID 504333, 2011; 360,000 compounds, 4.4% hits; AlphaScreen BAZ2B-H3K14Ac peptide displacement; Bromodomain adjacent to zinc finger domain protein 2B (Homo sapiens), Q9UIF8; Potency, µM (highest dose often 114 µM), for the others: at the highest dose activity change, negative = inhibition, most hits filed as inhibitors; note: potency is the fitted concentration of half-maximal effect; % is set by controls: 0 for no effect and ±100 for the full control effect; nearly all actives have a fitted effect of over 60% in size
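BAZ2B 50 nM plus b-H3(5-23)K14Ac 50 nM, PBS pH 7.4/0.01% Tween-20, 30 min RT; compound added (max 110 uM), 30 min RT; streptavidin donor/Ni-chelate acceptor beads 10 ug/mL final, 20 min dark; AlphaScreen read.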
Starred values were filed as active, the others as inactive; ? = inconclusive; / = no result given; [ ] = another dose, or the depositor's remark. An excerpt weighted towards active compounds, which were near 7% of everything screened. Unless noted, calls come from the whole dose curve; as a rule, active = well fitted curve in the direction sought with a large enough effect; inconclusive = small, poorly fitted or top-dose-only effect, or another doubt; inactive = no such curve, though single readings can be large; an effect the other way counts as inactive or inconclusive.

SMILES	GCN5L2 inh	PLK1 PBD inh	HP1b binding inh	JMJD2A Tudor inh	PI5P4Ka inh	BAZ2B block
O=C(NCC(F)(F)F)c1cc2c(c(-c3cccc(-c4ccccc4F)c3)n1)[C@H](CCO)N(C(=O)CC1CC1)C2	/	-8%	/	/	12	/
O=C(COc1ccccc1[N+](=O)[O-])c1ccccc1	-7%	-13%	9%	-25%	-7	-21%
O=C(Nc1ccc(F)cc1F)N1CCCC(c2nc(-c3ccc(F)cc3)no2)C1 (stereo not drawn)	-3%	12µM*	-6%	-21%	1	-8%
Cc1ccc(C)n1-c1cc(S(=O)(=O)N2CCOCC2)ccc1N1CCCC1	-4%	-21%	-3%	79µM*	/	-8%
O=C(c1ccco1)N1CCN(C(=O)c2cc(-c3ccccn3)nc3ccc(Cl)cc23)CC1	-16%	?	-15%	-6%[57.1 µM]	-59*	-30%
COCCN(C(=O)CCCc1nc2ccccc2s1)c1c(N)n(CC(C)C)c(=O)[nH]c1=O	1%	24µM*	41%	-3%	-6	8%
C=CCN(C(=O)CSc1nc2ccsc2c(=O)n1Cc1ccc(C(=O)O)cc1)c1ccccc1	/	-13%	/	/	3	/
CCc1nnc(NC(=O)CCNC(=O)c2ccccc2Cl)s1	30%	-4%	7%	-15%	-4	-35%
O=c1oc2ccc3ccccc3c2cc1-c1nc2c(s1)CCc1ccccc1-2	/	/	48%[57 µM]	50%[57.1 µM]	/	/
O=C(Nc1ccccc1N1CCOCC1)c1ccc([N+](=O)[O-])o1	2%	-5%	5%	-15%	0	-16%
Cc1c(Cl)cccc1NC(=O)CNC(=O)CCS(=O)(=O)c1ccc(F)cc1	-3%	19µM*	32%	-16%	-21	-10%
COc1ccc(S(=O)(=O)N2CCC[C@H]2C(=O)N2CCC[C@H]2C(=O)NCc2ccccn2)cc1C	/	1%	/	/	2	/
C(=N\Nc1nc2ccccc2[nH]1)/c1cccc2nccnc12	-7%	-2%	21%	?	-21	-35%
CCCCN1C(=S)SC(C)(C)C1/[N+]([O-])=C/c1cccnc1 (stereo not drawn)	-6%	-14%	59%	-18%	4	-18%
COc1ccc(-c2cc3ccccc3c(=O)o2)cc1	/	-12%	/	/	2	/
CCSc1nnc2c(n1)OC(C)(C)Nc1ccccc1-2	-1%	4%	40%	-19%	/	7%
O=C(O)c1ccc(N2C(=O)CC(SC(=NCc3ccc4c(c3)OCO4)Nc3ccccc3)C2=O)cc1 (stereo not drawn)	-7%	53µM*	21%	-27%	5	?
O=C(c1ccc(CSc2nc3ccncc3[nH]2)cc1)N1CCN(c2cccc(Cl)c2)CC1	-2%	-2%	13%	?	2	35µM*
Clc1ccccc1OCCCCN1CCCCC1	-5%	-10%	?	28µM*	3	?
CC(=O)/C=C/c1ccc(C)o1	2%	-18%	11%	4%	1	-5%
CN(Cc1ccccc1)c1ncnc2c1nc1n2CCCC1	-10%	/	-19%	-19%	/	-3%
O=C(Nc1ccccc1N1CCCCC1)c1ccc([N+](=O)[O-])o1	-8%	-3%	45µM*	?	3	11µM*
CCNC(=S)NN=C1CCC(C(C)(C)C)CC1 (stereo not drawn)	0%	0%	-8%	-29%	13	79µM*
Cc1c(C(=O)N(Cc2ccc(N(C)C)cc2)CC2CCCO2)oc2ccccc12 (stereo not drawn)	-9%	0%	?	28µM*	-2	11µM*

From PubChem BioAssay
